# Bioassay records deposited in PubChem BioAssay by several laboratories.
# Sampled rows, rich in hits. Any-hit rate of the full collection: about 3.9%.
# Platelet DG rel: platelet dense granule release activity. actives 0.22% (n = 300,000). human platelet-rich plasma, SFLLRN dense granule ATP release, luminescence. inhibition, %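 (compounds screened at 7.5 µM in platelet-rich plasma)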;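 active means mean replicate score, as percent of positive control, at or above 50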
# TPT1 inhibitor: C. albicans TPT1 enzyme inhibition; recombinant caTPT1, FP RNA substrate dephosphorylation; inhibition, % at 5 µM; actives 0.81% (n = 300,000); AID 1962;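 active means inhibition above the mean of all tested compounds plus 3 SD, set per screening campaign, cut at about 24% in these data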;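 further: plate controls were DMSO alone for no effect and ferristatin control at 100 nM for full effect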
# SKKanGAS inh: blocks kanamycin growth of S. pyogenes SKKanGAS strain; BacTiter-Glo, 6 h; inhibition, % at 7.5 µM; actives 1.3% (n = 300,000);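 active means mean replicate score, as percent of positive control median, at least 50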;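 further: strain carries kanamycin resistance gene driven by streptokinase promoter and grows in 40 µg/ml kanamycin; loss of luminescence reflects streptokinase promoter inhibition or plain growth inhibition; 0% = median of DMSO wells and 100% = positive control at its reference dose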
# WT yeast gro inh: growth inhibition of WT yeast, mitochondrial fusion screen; inhibition, % at 10 µM; actives 2.1% (n = 190,000); mitochondrial fusion phenotypic screen, WT strain; in the data active means inhibition above about 58%; tested in S. cerevisiae
# Rtt109 HAT inh: C. albicans Rtt109 histone acetyltransferase inhibition; Q5AAJ8; purified Rtt109/Vps75, ThioGlo CoA-SH fluorescence, 4 h; inhibition, % at 34.9 µM; actives 0.16% (n = 330,000); AID 540336;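 active means inhibition of at least 50% in every replicate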
# Target sequence (Q5AAJ8 whole entry, looked up): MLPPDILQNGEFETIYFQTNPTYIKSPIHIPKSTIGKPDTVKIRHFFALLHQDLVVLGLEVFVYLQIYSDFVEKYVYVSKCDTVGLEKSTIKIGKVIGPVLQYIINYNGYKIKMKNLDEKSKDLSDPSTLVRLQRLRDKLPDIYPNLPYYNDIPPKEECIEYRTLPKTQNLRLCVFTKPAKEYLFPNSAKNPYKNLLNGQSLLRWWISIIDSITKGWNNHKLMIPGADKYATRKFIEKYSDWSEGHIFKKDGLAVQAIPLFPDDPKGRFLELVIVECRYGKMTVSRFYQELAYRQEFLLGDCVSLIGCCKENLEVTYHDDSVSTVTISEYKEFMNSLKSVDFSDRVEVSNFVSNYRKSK
# PHOSPHO1 inh: PHOSPHO1 (human) inhibition; recombinant PHOSPHO1, absorbance phosphatase assay; inhibition, % at 13.3 µM; actives 1.1% (n = 290,000); AID 1565; in the data active means inhibition above about 60%
# caTPT1 confirm: TPT1 (C. albicans) inhibition, confirmation | shares compounds with TPT1 inhibitor | recombinant caTPT1, fluorescence polarization, RNase T1 coupled | actives 74% (n = 2,400) | inhibition, % at 5 µM;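 active means inhibition above the primary screen limit, the mean inhibition of all tested compounds plus 3 SD, cut at about 25% in these data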
# RNase T1 inh: RNase T1 inhibition in TPT1 counter-screen. shares compounds with TPT1 inhibitor. RNase T1 cleavage, fluorescence polarization, 1536-well. inhibition, % at 5 µM. actives 83% (n = 2,400);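 active means inhibition above the solvent-only control well mean plus 3 SD, limit set per screening run, cut at about 23% in these data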;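 further: plate controls were DMSO wells with enzyme for no effect and wells without RNase T1 for full effect; inhibitors block cleavage so intact labeled substrate keeps polarization high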
# Target sequence (P00651 whole entry, looked up): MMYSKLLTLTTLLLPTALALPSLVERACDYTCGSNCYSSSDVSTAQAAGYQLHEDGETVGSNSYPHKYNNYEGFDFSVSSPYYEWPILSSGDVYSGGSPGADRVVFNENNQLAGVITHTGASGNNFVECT
# Active calls of the source: *; i = inactive; ? = inconclusive; · = no result given.
SMILES,Platelet DG rel,TPT1 inhibitor,SKKanGAS inh,WT yeast gro inh,Rtt109 HAT inh,PHOSPHO1 inh,caTPT1 confirm,RNase T1 inh
CCN1CCc2c(sc(NC(=O)c3ccc(S(=O)(=O)N4CCOCC4)cc3)c2C(N)=O)C1,-2,9,0,19,9,-4,·,·
N=C1S/C(=C\c2ccc(-c3cccc(Cl)c3)o2)C(=O)N1c1nccs1,4,29*,131*,-4,6,-1,32*,35*
CCN1/C(=C\C=C2\C(=O)N(C)C(=S)N2C)Sc2ccccc21,7,47*,11,29,-6,-18,60*,73*
C=CCN1C(=O)C2(OCCCO2)c2cc(C)ccc21,3,-5,3,·,-7,22,·,·
O=c1[nH]c2cc(Cl)c(Br)cc2o1,·,·,·,·,-6,·,·,·
CCN(CC)c1ccc2cc(C=O)c(=O)oc2c1,-7,121*,16,2,-14,-3,102*,101*
Cc1ccc(NC(=O)COC(=O)c2ccc(S(=O)(=O)N3CCCC3)cc2)cc1,·,·,·,·,-3,·,·,·
Cc1ccc(NS(=O)(=O)c2ccc(C)c(C(=O)Nc3ccc(S(=O)(=O)Nc4onc(C)c4C)cc3)c2)cc1,·,·,·,·,5,·,·,·
COc1cc(/C=C2\SC(N)=NC2=O)cc(Cl)c1O,-8,43*,3,·,4,-3,60*,71*
CC(C)NC(=O)/C(C#N)=C\c1ccc(N(C)C)o1,0,153*,-3,-1,8,28,177*,170*
CCn1c2c(c(=N)c3c1CCC3)CCCC2,24,-1,0,·,·,4,·,·
CCOc1cc(/C=C/C(=O)c2ccc(OC)c(CN3CCOCC3)c2)cc(Br)c1O,13,55*,0,·,23,19,81*,86*
CCCNC(=O)Cn1c(=O)/c(=C\c2ccc(-c3ccc([N+](=O)[O-])cc3)o2)s/c1=C\C(=O)C(C)(C)C,15,109*,15,8,-3,9,99*,99*
O=C(NNC(=O)c1ccc([N+](=O)[O-])cc1C(=O)O)c1ccncc1,-5,1,-1,·,-4,31,·,·
CCC(C)N1C(=O)/C(=C/c2c(NCCCOC(C)C)nc3c(C)cccn3c2=O)SC1=S (centres undefined),·,151*,·,16,7,42,165*,156*
Cc1ccsc1/C=C(/C#N)C(=O)NCc1ccccc1,2,1,12,0,1,-10,·,·
COc1ccccc1N1N=C(c2ccc([N+](=O)[O-])cc2)CC1c1ccccc1 (centres undefined),-3,52*,-7,·,0,14,46*,57*
CCN(CC(=O)NCc1ccc(Cl)cc1)C(=O)c1ccc(C#N)cc1,9,-1,·,·,-1,46,·,·
CCCCCCc1cc2cc(C(N)=O)c(=N)oc2cc1O,-4,67*,19,82*,·,11,8,22*
Cc1ccc(NC(=O)c2cc(S(=O)(=O)N3CCOCC3)cn2C)cc1F,?,-3,0,·,-11,33,·,·
C[C@@H]1CN([C@H](C)CO)C(=O)c2cc(NC(=O)Cc3cn(C)c4ccccc34)ccc2O[C@H]1CN(C)S(=O)(=O)c1ccc(F)cc1,·,·,·,·,0,·,·,·
CC1(C)Cc2c(c(-c3ccco3)nc3sc4c(NCCN5CCOCC5)ncnc4c23)CO1,4,4,-1,17,·,-8,·,·
CCCN=C(N)/C(C(=O)OCC)=C(\O)c1ccc(OC)cc1,0,-2,10,-10,-6,32,·,·
CN1C2CCC1/C(=C/c1cccn1C)C(=O)/C2=C\c1cccn1C,15,121*,-8,33,28,32,123*,117*
N#C/C(=C\c1ccc(Cl)cc1)c1nc(-c2ccco2)cs1,18,7,-8,-8,-3,-9,·,·
SMILES,Platelet DG rel,TPT1 inhibitor,SKKanGAS inh,WT yeast gro inh,Rtt109 HAT inh,PHOSPHO1 inh,caTPT1 confirm,RNase T1 inh
COc1ccc2o/c(=N\O)c(C(=O)Nc3ccccc3OC)cc2c1,-4,162*,1,-4,7,8,127*,125*
C=CCc1cc(Cl)ccc1OCCOCCNCCOC,20,-4,20,-2,6,23,·,·
COc1ccc(NC(=O)c2cn(-c3ccccc3)nc2-c2ccncc2)cc1,11,-9,5,5,-3,8,·,·
O=C(O)CCCCCN1C(=O)/C(=C\c2ccc(-c3ccc(Cl)cc3)o2)SC1=S,-4,27*,?,·,11,-2,65*,81*
COc1ccccc1/C=C/C1=NC(=C\C=C/c2ccccc2)/C(=O)O1,19,74*,·,2,2,0,119*,122*
COc1ccccc1NC(=O)C(C)OC(=O)C1CCN(S(=O)(=O)c2ccccc2C(F)(F)F)CC1 (centres undefined),·,·,·,·,0,·,·,·
CCN1CCc2c(sc(NC(=S)NC(=O)c3ccco3)c2C(N)=O)C1,-5,33*,4,·,·,-70,32*,42*
CC(C)c1ccc(N=C2NN=C(c3cccs3)CS2)cc1,1,40*,11,23,·,20,42*,50*
CC1Oc2ccccc2C=C1/C=N/NC(=O)c1ccccc1 (centres undefined),16,-1,-6,8,2,2,·,·
Cc1ccc2nc(Cl)c(/C=N/Nc3ccc(C(=O)O)cc3)cc2c1,8,30*,-1,·,-17,-107,36*,47*
O=C(NCc1cccnc1)c1ccc(NS(=O)(=O)c2cccc([N+](=O)[O-])c2)cc1,·,·,·,·,-13,·,·,·
CC[n+]1c(/C=C/C=C/N(C(C)=O)c2ccccc2)sc2ccccc21,3,64*,6,22,11,54,68*,74*
CN(c1ccccc1)S(=O)(=O)c1cccc(NC(=O)CN2CCCc3ccccc32)c1,1,37*,9,·,16,-50,25*,37*
O=c1nc(/C=C/c2ccc(-c3ccc(F)cc3)o2)cc(C(F)(F)F)[nH]1,-5,110*,12,14,·,1,106*,106*
CCCN(CCC)c1ccc(/C=C/c2ccc3cc(OCC)ccc3n2)cc1,-4,57*,28,·,1,27,93*,97*
Cc1cccn2cc(CCNS(=O)(=O)c3cccs3)nc12,-1,1,2,·,55*,27,·,·
C=CCN(c1ccccc1)S(=O)(=O)c1cccc(C(=O)N2CC(C)CC(C)C2)c1 (centres undefined),-7,0,4,·,0,24,·,·
CCCC(C)C(=O)Nc1nnc(CCc2ccccc2)s1 (centres undefined),10,-4,0,·,4,24,·,·
Cc1nn(C)c(C(=O)NNC(=S)Nc2ccc(F)cc2)c1[N+](=O)[O-],7,-5,-7,15,-6,57,·,·
NNc1nc2c(-c3ccc(Cl)cc3)nnn2c2ccccc12,4,39*,19,20,·,7,23,29*
CCCC1=NN2C(=N)/C(=C\c3ccc(SCc4ccco4)o3)C(=O)N=C2S1,9,43*,8,7,9,89*,47*,60*
